Drawing on PubChem BioAssay, this text covers composite z-score and z-score for 23 compounds.

The subject of experiment [1] is XIP peptide (Xip251-270) binding. The experiment in a line: XIP fragment 251-270 binding compounds – biochemical, small-molecule microarray, fluorescence 635/667 nm, 0.1 µg/mL protein, primary screen (AID 1182). Conditions: fluorescent protein binding, 635 nm, higher = more signal, called active from +8 up or from −8 down.
The test system of a further experiment is XIP peptide (Xip251-270). As to the kind of experiment: compounds binding XIP fragment 251-270 – biochemical, small-molecule microarray, fluorescence 635/667 nm, 0.5 µg/mL protein, primary screen (AID 1183). Conditions: fluorescence 635 nm, higher = more signal.
Experiment [2] can be described thus: blood-stage malaria parasite viability loss – strain 3D7, DAPI fluorescence, 100 nL, primary screen (AID 1184).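 Further: parasites grown inside human red blood cells in medium with human serum.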 Particulars: P. falciparum 3D7 growth, 3 d, higher = more signal.
The target in experiment [3] is Homeobox protein Hox-A13 (Mus musculus) (UniProt Q62424). The experiment in a line: disruptors of Hoxa13 oligonucleotide interaction – biochemical, fluorescence polarization, labeled oligonucleotide, primary screen (AID 1185). Particulars: Hoxa13:DNA binding, 15 min, higher = more signal, called active from +8 up or from −8 down. (In general: Polarisation of emitted light reports the rotation of a fluorescent probe.)
Sequence of Homeobox protein Hox-A13 (Mus musculus) (Q62424 whole entry, looked up): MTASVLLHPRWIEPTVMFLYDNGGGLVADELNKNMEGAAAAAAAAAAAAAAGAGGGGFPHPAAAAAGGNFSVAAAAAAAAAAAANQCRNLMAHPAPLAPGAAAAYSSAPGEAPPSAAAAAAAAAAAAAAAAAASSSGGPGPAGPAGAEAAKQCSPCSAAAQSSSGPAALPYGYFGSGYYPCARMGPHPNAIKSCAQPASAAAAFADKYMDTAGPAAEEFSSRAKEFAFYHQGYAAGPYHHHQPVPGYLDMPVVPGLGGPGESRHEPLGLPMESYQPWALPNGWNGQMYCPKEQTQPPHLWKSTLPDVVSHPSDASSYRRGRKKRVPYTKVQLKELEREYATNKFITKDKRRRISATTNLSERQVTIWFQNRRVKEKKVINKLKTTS

Experiment [4] is described as follows: blockers of DNA damage checkpoint Chk1 activation – imaging, HeLa, hydroxyurea, phospho-Chk1 antibody, percent positive cells, primary screen (AID 1186). Conditions: hydroxyurea-induced phospho-Chk1 immunofluorescence imaging, higher = more signal.
Experiment [5] can be described thus: blockers of DNA damage checkpoint Chk1 activation – imaging, HeLa, hydroxyurea, phospho-Chk1 nuclear intensity, primary screen (AID 1187). Particulars: hydroxyurea-induced phospho-Chk1 immunofluorescence imaging, higher = more signal.

SMILES strings stand for the structures. Active and inactive are the calls of the source. Unless noted, how the calls were made is not given here.

As for `C=CC[C@]1(C(=O)O)N=C(c2ccc(OCCCO)cc2)O[C@H]1c1ccccc1N=[N+]=[N-]`, the composite z-score in experiment [1] is 0.718 (inactive); with XIP peptide (Xip251-270), -0.519. For the same compound, the z-score in experiment [2] is -1.3; in experiment [3], -5.25 (inactive); in experiment [4], -0.0145 (inactive); in experiment [5] it was 0.144 (inactive).

Regarding `CCCNC(=O)[C@@H]1c2ccccc2C(=O)N(C2CCCCC2)[C@H]1c1ccc(CO)cc1`, the composite z-score in experiment [1] was 0.521 (inactive); in the experiment with XIP peptide (Xip251-270), 0.749. The z-score in experiment [2] is -0.939; in experiment [3] it was -3.69 (inactive); in experiment [4], 0.108 (inactive); in experiment [5], -0.138 (inactive).

Regarding `CC(C)N1CC=CC23O[C@@H]4/C=C\CCCOC(=O)C4[C@H]2C(=O)N(CCO)[C@@H]3C1=O` (stereo partly drawn), the composite z-score was 1.85 (inactive) in experiment [1] and 0.122 in the experiment on XIP peptide (Xip251-270). The z-score in experiment [2] was -0.348; in experiment [3], -5.41 (inactive); in experiment [4], -1.32 (inactive); in experiment [5], -0.544 (inactive).

Turning to `CO[C@H]1O[C@H](CO)[C@@H](OC(=O)Nc2ccc(Oc3ccccc3)cc2)[C@H](OC(=O)Nc2ccccc2-c2ccccc2)[C@H]1OC(=O)Nc1ccccc1-c1ccccc1`, the composite z-score in experiment [1] is 1.57 (inactive); in the experiment on XIP peptide (Xip251-270), 0.832. Moreover, the z-score in experiment [2] was -2.09; in experiment [3], 0.193 (inactive); in experiment [4] it was -0.0605 (inactive); in experiment [5], 0.413 (inactive).

Turning to `[N-]=[N+]=Nc1ccccc1C[C@@]1(C(=O)N2CCOCC2)N=C(c2ccc(OCCCO)cc2)O[C@@H]1c1ccccc1N=[N+]=[N-]`, the composite z-score in experiment [1] is 0.49 (inactive); in the experiment on XIP peptide (Xip251-270), 0.348. For the same compound, the z-score in experiment [2] is -2.28; in experiment [3], -5.16 (inactive); in experiment [4], -1.03 (inactive); in experiment [5] it was -1.06 (inactive).

On to `CCOC(=O)C[C@H]1[C@H](OC(=O)Cc2ccc3c(c2)OCO3)[C@@H](NC(=O)CC(C)C)c2cc(OCCCO)ccc2N1C(=O)c1ccccc1`, for which the composite z-score in experiment [1] was 0.443 (inactive); in the experiment on XIP peptide (Xip251-270) it was -0.487. The z-score in experiment [2] was -0.584; in experiment [3], -1.41 (inactive); in experiment [4] it was -0.398 (inactive); in experiment [5] it was -0.321 (inactive).

With `COC(=O)C1=CC(c2ccc(CO)cc2)=CC(C2CC2)N(Cc2sc3ccccc3c2Cl)C=C1C(=O)OC` (stereo not drawn), the composite z-score in experiment [1] was 2.17 (inactive); in the experiment with XIP peptide (Xip251-270) it was 0.889. Further, the z-score in experiment [2] is -2.13; in experiment [3] it was -2.26 (inactive); in experiment [4], -0.288 (inactive); in experiment [5] it was -0.225 (inactive).

Take `O=C1O[C@@H](c2ccccc2)[C@@H](c2ccccc2)N2[C@@H](c3ccc(OCCO)cc3)[C@]3(C(=O)Nc4ccc(C#CCCO)cc43)[C@@H](C(=O)N3CCN(c4ncccn4)CC3)[C@H]12`: the composite z-score in experiment [1] was 0.42 (inactive); in the experiment with XIP peptide (Xip251-270), 0.721. For the same compound, the z-score in experiment [2] is -2.03; in experiment [3], -0.282 (inactive); in experiment [4], 0.396 (inactive); in experiment [5], 0.92 (inactive).

As for `CCOC(=O)C1=C[C@@H](c2ccccc2)N(S(=O)(=O)c2ccc(C)cc2)[C@H]1c1ccc(F)cc1`, the values for the composite z-score (in experiment [1]; in the experiment on XIP peptide (Xip251-270)) were 0.346 (inactive) and 0.382, respectively. Besides, the z-score in experiment [2] is -2.17; in experiment [3] it was -0.178 (inactive); in experiment [4], 0.0332 (inactive); in experiment [5] it was -0.293 (inactive).

As for `Cc1ccc(N2C(=O)c3ccccc3[C@@H](C(=O)NCc3ccccc3)[C@@H]2c2ccc(CO)cc2)nc1`, the composite z-score is -0.337 (inactive) in experiment [1] and -0.98 with XIP peptide (Xip251-270). Further, the z-score in experiment [2] is -0.432; in experiment [3], -0.681 (inactive); in experiment [4], -0.639 (inactive); in experiment [5], -0.627 (inactive).

For the compound `CCCC=C(CCC)[C@@H](NC(=O)c1ccc(C(F)(F)F)cc1)c1ccccc1`, the figures for the composite z-score (in experiment [1]; in the experiment with XIP peptide (Xip251-270)) were 0.177 (inactive) and 0.144, respectively. Besides, the z-score was -1.55 in experiment [2], -0.261 (inactive) in experiment [3], 0.128 (inactive) in experiment [4] and 0.29 (inactive) in experiment [5].

`CC(=O)NCCCC[C@@H]1NC(=O)[C@H]2C[C@@H](C(=O)NCCCCCCN(C)C)[C@@H](c3cccc(OCCO)c3)N2C1=O`: the composite z-score was 2.96 (inactive) in experiment [1] and 0.882 with XIP peptide (Xip251-270). The z-score is -0.0473 in experiment [2], -2.84 (inactive) in experiment [3], 0.181 (inactive) in experiment [4] and 0.733 (inactive) in experiment [5].

As for `C#C[C@H](O[Si](C#Cc1ccccc1)(C(C)C)C(C)C)c1ccccc1`, the composite z-score in experiment [1] is 0.114 (inactive); with XIP peptide (Xip251-270), 0.311. Further, the z-score in experiment [2] is -1.16; in experiment [3], -1.52 (inactive); in experiment [4] it was 0.116 (inactive); in experiment [5], 0.201 (inactive).

As to `CCCC[C@@H]1C[C@H]1[C@@H](NC(=O)c1cccs1)c1ccc(Cl)cc1`, the composite z-score in experiment [1] is 0.0874 (inactive); in the experiment on XIP peptide (Xip251-270), -0.0771. The z-score in experiment [2] is -0.911; in experiment [3], -0.736 (inactive); in experiment [4], -0.207 (inactive); in experiment [5] it was 0.205 (inactive).

Turning to `CCCNC(=O)[C@@]1(Sc2ccc(C)cc2)CC(=O)N(Cc2ccccc2Cl)[C@@H]1c1ccc(CO)cc1`, the composite z-score in experiment [1] was 0.266 (inactive); with XIP peptide (Xip251-270), -0.271. The z-score was -1.79 in experiment [2], -1.4 (inactive) in experiment [3], -0.423 (inactive) in experiment [4] and -0.365 (inactive) in experiment [5].

Take `CC(C)C[C@@H]1NC(=O)[C@H](CC(C)C)NC(=O)[C@@]23C(=O)N[C@@H](Cc4ccccc4)C2[C@H](C)[C@@]2(C)O[C@H]2C3/C=C/CC/C=C/CNC1=O` (stereo partly drawn): the composite z-score in experiment [1] was -0.404 (inactive); with XIP peptide (Xip251-270) it was 0.674. Moreover, the z-score was -1.52 in experiment [2], -6.55 (inactive) in experiment [3], -0.218 (inactive) in experiment [4] and -0.0919 (inactive) in experiment [5].

Regarding `CCC1=C2CN(Cc3ccccc3Br)[C@@H]([C@@H](O)Cc3ccccc3)C2C=CCC1` (stereo partly drawn), the composite z-score in experiment [1] was -0.314 (inactive); in the experiment with XIP peptide (Xip251-270), 0.509. In addition, the z-score in experiment [2] is -1.92; in experiment [3], -7.8 (inactive); in experiment [4], -0.0994 (inactive); in experiment [5], -0.311 (inactive).

`C=CC[C@@]12N=C(c3ccc(OCCCO)cc3)O[C@@H]1c1ccccc1CN(Cc1ccccc1)C2=O`: the composite z-score in experiment [1] is 1.54 (inactive); in the experiment on XIP peptide (Xip251-270), 0.78. Moreover, the z-score was -2.61 in experiment [2], -1.94 (inactive) in experiment [3], -0.367 (inactive) in experiment [4] and 0.0207 (inactive) in experiment [5].

On to `O=C1c2ccccc2[C@](Cc2ccccc2I)(C(=O)NCc2ccccc2)[C@H](c2ccc(CO)cc2)N1Cc1ccccc1C(F)(F)F`, for which the composite z-score in experiment [1] was 0.696 (inactive); in the experiment on XIP peptide (Xip251-270), -1.14. Moreover, the z-score in experiment [2] is -0.794; in experiment [3] it was -1.29 (inactive); in experiment [4], -0.361 (inactive); in experiment [5], -0.331 (inactive).

In the case of `CC[C@@H]1C=C(C(=O)O)[C@H](c2ccccc2)N1S(=O)(=O)c1ccc([N+](=O)[O-])cc1`, the composite z-score in experiment [1] is -0.0477 (inactive); in the experiment on XIP peptide (Xip251-270) it was 0.729. The z-score in experiment [2] is -1.01; in experiment [3], -3.73 (inactive); in experiment [4] it was -0.0036 (inactive); in experiment [5] it was -0.3 (inactive).

As to `COc1ccc([Si](C)(C)[C@H]2[C@H](CC(=O)N(CCO)Cc3ccccc3)O[C@@]3(C(=O)N(C)c4ccccc43)[C@@H]2C)cc1`, the composite z-score in experiment [1] was 0.0642 (inactive); in the experiment on XIP peptide (Xip251-270) it was 0.369. In addition, the z-score was -0.134 in experiment [2], -6.95 (inactive) in experiment [3], -0.217 (inactive) in experiment [4] and -0.251 (inactive) in experiment [5].

Regarding `Cc1ccc(S[C@]2(C(=O)NC(C)C)CC(=O)N(C3Cc4ccccc4C3)[C@@H]2c2ccc(CO)cc2)cc1`, the composite z-score is 0.137 (inactive) in experiment [1] and 0.882 with XIP peptide (Xip251-270). In addition, the z-score in experiment [2] was -1.29; in experiment [3], -3.21 (inactive); in experiment [4], 0.0695 (inactive); in experiment [5], 0.0887 (inactive).

Consider `CC(C)C[C@@H]1NC(=O)[C@H]2C[C@@H](C(=O)NCCCCCC[N+](C)(C)C)[C@@H](c3ccc(O)cc3)N2C1=O`, for which the composite z-score in experiment [1] is 0.28 (inactive); with XIP peptide (Xip251-270) it was 0.608. The z-score in experiment [2] was 1.17; in experiment [3], -3.14 (inactive); in experiment [4], 0.554 (inactive); in experiment [5], 0.61 (inactive).
